Hit rate of the full screen: of about 52,000 compounds, about 4,300 (8.3%) were called active. Cut-off read from the data, not from the text of the source: active = survival mostly below about 52% (no sharp cut-off); inactive = mostly above about 56%. For the sample, actives were picked, then their nearest neighbours and some compounds at random.

The test system of the experiment is DeltatarO mutant. Briefly: S. aureus survival, RN4220 and DeltatarO strains – OD600, teichoic acid synthesis inhibitors, primary screen (AID 463173). The note with it: S. aureus RN4220 wild type/DeltatarO growth, OD600, 18 h, hits give low values, screened at 18.75 µg/mL (by protocol).
For `COc1ccc(NC(=O)CSc2nnc3scc(-c4ccc(Cl)cc4)n23)cc1`, the survival was 95% (inactive).

For the molecule `COc1cccc(NC(=O)c2c(-c3ccc(C)cc3)nnc3ccccc23)c1`, the survival is 78% (inactive).

As for `CCOc1ccc(NC(=O)CSc2nc3c(oc4ccccc43)c(=O)n2CCOC)cc1`, the survival was 74% (inactive).

For `CC(C)Oc1ccc(CNC(=O)c2ccccc2NC(=O)c2nsc3ccccc23)cc1`, the survival was 122% (inactive).

Regarding `COc1cccc(CNC(=O)COCc2cc(-c3ccc4c(c3)OCO4)on2)c1`, the survival is 37% (active).

On to `COc1ccc(Cl)cc1NC(=O)c1cc2ccccn2n1`, for which the survival is 124% (inactive).

For the molecule `Cc1cccc(-c2nc(S(=O)(=O)c3ccccc3)c(N3CCN(c4ccccc4)CC3)o2)c1`, the survival was 112% (inactive).

Consider `CCOC(=O)c1ccccc1NC(=O)Cn1c(=O)n(Cc2nc(-c3ccccc3)no2)c(=O)c2ccccc21`, for which the survival was 72% (inactive).

For `Cc1ccc2oc(-c3ccc(C)c(NC(=O)C(C)(C)Oc4ccc(Cl)cc4)c3)nc2c1`, the survival was 13% (active).

As to `Cc1ccccc1-c1noc(-c2ccc(N3CCC(C)CC3)c([N+](=O)[O-])c2)n1`, the survival is 55% (inactive).

Regarding `Cc1cccc(CN2CCC(CNC(=O)Cn3ncc4c([nH]c5ccc(C)cc54)c3=O)CC2)c1`, the survival was 120% (inactive).

On to `CCOC(=O)CSc1nc2cc(OC)c(OC)cc2c2nc(-c3ccccc3)nn12`, for which the survival was 59% (inactive).

Consider `CC(C)(C)OC(=O)N1CCC(c2nnc(SCc3ccccc3Cl)o2)CC1`, for which the survival was -1% (active).

Regarding `Cc1ccccc1Nc1sc(C(=O)c2ccccc2)c(N)c1S(C)(=O)=O`, the survival is 99% (inactive).

With `COCCn1c(SCC(=O)c2ccc(C)cc2)nc2cc(C(=O)NC3CCCC3)ccc2c1=O`, the survival was 89% (inactive).

As to `O=C(Nc1cccc(C(F)(F)F)c1)C1CCN(S(=O)(=O)c2cccs2)CC1`, the survival is 39% (active).

On to `CC(C)(C)C(=O)N1CCN(c2nc3c(F)cccc3s2)CC1`, for which the survival is 82% (inactive).

For the molecule `O=S(=O)(c1ccc2ccccc2c1)n1nc(-c2ccco2)nc1NCc1ccc(F)cc1`, the survival was 106% (inactive).

In the case of `COC(=O)c1c(NC(=O)C(C)Oc2ccc(Cl)c(C)c2)sc(C)c1C` (stereo not drawn), the survival is 15% (active).

For `Fc1ccc(Nc2c3c(nc4nncn24)CCC3)cc1`, the survival was 74% (inactive).

`CC(C)CCNC(=O)c1ccc(Cn2c(SCC(=O)NC(C)C)nc3ccccc3c2=O)cc1`: the survival is 144% (inactive).

Regarding `CC(=O)c1ccc(NC(=O)CC2Oc3ccc(C)cc3NC2=O)cc1` (stereo not drawn), the survival is 85% (inactive).

In the case of `Cc1cccc(C)c1-n1ncc(C(=O)N2CCN(c3ccccn3)CC2)c1C1CCN(C(=O)OC(C)(C)C)CC1`, the survival is 81% (inactive).

`CCOc1ccc(C2C(C(N)=O)=C(C)Nc3nc(-c4cccc(Cl)c4)nn32)cc1OC` (stereo not drawn): the survival is 74% (inactive).

Turning to `COC(=O)c1ccccc1NC(=O)C1=C(C)C(=O)OC12CCC(C)CC2` (stereo not drawn), the survival is -23% (active).

Consider `O=C(Oc1ccccc1Cl)c1cc(-c2ccc3c(c2)OCCO3)on1`, for which the survival was -2% (active).

As for `CCC(C)Nc1nc2c(c(=O)[nH]c(=O)n2C)n1Cc1ccc(F)cc1` (stereo not drawn), the survival was 73% (inactive).

Take `Cc1cccc(CSc2nc(=O)c3c(n2C)NC(=O)CC3c2cccc(O)c2)c1` (stereo not drawn): the survival was 46% (inactive).

With `Cc1ccc(CNc2nc3c(c(=O)n(C)c(=O)n3C)n2Cc2ccc(Cl)cc2)cc1`, the survival is 54% (inactive).

As to `COc1cc(Cl)c(C)cc1NC(=O)CCc1c(C)nc2cc(-c3cccc(F)c3)nn2c1C`, the survival was 74% (inactive).

Turning to `COc1cc(NC(=O)c2cccc3c2C(=O)N(C2CCCCC2)C3)cc(OC)c1`, the survival was 90% (inactive).

`CCOc1ccccc1CNC(=O)Cn1nc(N2CCN(c3ccccc3)CC2)ccc1=O`: the survival was 84% (inactive).

For `Cc1ccccc1OCCCCn1c(C2CC(=O)N(c3ccccc3Cl)C2)nc2ccccc21` (stereo not drawn), the survival was 76% (inactive).

With `COC(=O)c1sc2cccc(F)c2c1S(=O)(=O)Nc1ccc(N(C)C)cc1`, the survival was 66% (inactive).

As to `O=C(COC(=O)c1ccccn1)Nc1ccccc1`, the survival is 101% (inactive).

For the molecule `CCCCN(C)c1ncnc2c1cnn2-c1cccc(Cl)c1`, the survival is 101% (inactive).

Turning to `CCCCCc1c(O)c2ccccc2[nH]c1=O`, the survival is 103% (inactive).

As for `CCCCNC(=O)CSc1nc2nc(C)c(Cc3c(F)cccc3Cl)c(C)n2n1`, the survival was 31% (active).

On to `COc1ccc2oc(-c3ccc(C)c(NC(=O)COc4cc(C)cc(C)c4)c3)nc2c1`, for which the survival is 43% (active).

With `CCCCNC(=O)CSc1nc(-c2ccc(OC)cc2)cc(C(F)(F)F)n1`, the survival was 66% (inactive).

For `O=C(Cc1cccc([N+](=O)[O-])c1)NCc1nc2cccnc2n1Cc1ccc(F)cc1`, the survival is 118% (inactive).

Take `COc1cc(Cl)ccc1OC(=O)c1cn(-c2ccccc2OC)c(=O)c2ccccc12`: the survival was 58% (inactive).

For the molecule `Cc1oc(CSCCSCc2cc(C(=O)O)c(C)o2)cc1C(=O)O`, the survival was 94% (inactive).

With `CC(=O)c1ccc(NC(=O)C(Cc2ccccc2)NS(=O)(=O)c2ccc3c(c2)CCC(=O)N3)cc1` (stereo not drawn), the survival is 84% (inactive).

In the case of `O=C(Nc1ccc(Cl)c(Cl)c1)c1cc(S(=O)(=O)N2CCN(c3cccc(Cl)c3)CC2)ccc1F`, the survival was 68% (inactive).

For the molecule `COc1cc(NC(=O)C(CCS(C)(=O)=O)N2Cc3ccccc3C2=O)cc(OC)c1OC` (stereo not drawn), the survival was 55% (inactive).

On to `CCCCN(C)C(=O)c1ccc2c(c1)N(Cc1ccc(F)cc1)C(=O)c1ccccc1S2(=O)=O`, for which the survival is 118% (inactive).

Regarding `Cc1ccc(C(=O)Nc2cccc(-c3nc4cccnc4s3)c2C)cc1`, the survival was 111% (inactive).

Take `COc1cc(NC(=O)CSc2ncc3c(n2)-c2ccc(Cl)cc2N(Cc2ccccc2)S3(=O)=O)cc(OC)c1`: the survival is 55% (inactive).

Turning to `COc1ccccc1CNC(=O)CN1C(=O)CCc2cc(S(=O)(=O)N3CCOCC3)ccc21`, the survival is 135% (inactive).

Turning to `CCCCCn1c(-c2cccc(C)c2)nc2ccccc21`, the survival is -2% (active).

For the molecule `CCc1ccc(NC(=O)c2ccc(F)c(S(=O)(=O)N(C)C3CCCCC3)c2)cc1`, the survival is 84% (inactive).

For `Cc1ccc2[nH]c3c(=O)n(CC(=O)N(C)Cc4ccccc4)ncc3c2c1`, the survival is -1% (active).

Take `Cc1ccc(C(=O)CSc2nnnn2C2CCCC2)cc1C`: the survival was 67% (inactive).

Take `COc1cc(OC)c(NC(=O)Nc2nnc(N(C)C3CCCCC3)s2)cc1Cl`: the survival was 23% (active).

`CCCC(CCC)C(=O)Nc1cccc(-c2cn3cccnc3n2)c1`: the survival was 83% (inactive).

As for `CCOc1ccccc1CNC(=O)c1cc2oc3ccccc3c2n1CC`, the survival is 2% (active).

Take `CCOC(=O)c1cc(OC(=O)c2cc(OC)cc(OC)c2)n(-c2ccccc2)n1`: the survival is 62% (inactive).

For `Cc1cccc(CC(=O)Nc2c(C(=O)Nc3cccc(F)c3)oc3ccccc23)c1`, the survival was 57% (inactive).

In the case of `COC(=O)CN1C(=O)CSc2ccc(S(=O)(=O)Nc3ccc(Cl)cc3C)cc21`, the survival was 124% (inactive).

For `COc1ccc(NS(=O)(=O)c2c(C)nc3scc(C)n3c2=O)cc1`, the survival is 90% (inactive).

For `COCCNc1nc(NCc2ccccc2OC)c2cnn(C)c2n1`, the survival is 69% (inactive).

For the molecule `CCOc1ccc(OCCOCCn2c(-c3ccc(Cl)cc3)nc3ccccc3c2=O)cc1`, the survival was 26% (active).

The values are drawn from PubChem BioAssay AID463173 (ICCB-Longwood Screening Facility, Harvard Medical School, 2010).
